Experimental data taken from PMC7862700, “An all-to-all approach to the identification of sequence-specific readers for epigenetic DNA modifications on cytosine”.

Legend:
Assay in all cases: DAPPL (digital affinity profiling via proximity ligation, sequencing); 10 mM Tris-HCl pH 7.5, 50 mM NaCl, 1 mM DTT, 4% glycerol, room temperature, 30 min; GST-TFs on glutathione beads, 16-mer random dsDNA library, 0.1% formaldehyde crosslink after washing; high values mean tight binding
[1] = molecular target: T1, FEV (Homo sapiens, UniProt Q99581 1-238); conditions: protein: recombinant; tags: N-terminal GST; dsDNA, one strand shown
T1 sequence: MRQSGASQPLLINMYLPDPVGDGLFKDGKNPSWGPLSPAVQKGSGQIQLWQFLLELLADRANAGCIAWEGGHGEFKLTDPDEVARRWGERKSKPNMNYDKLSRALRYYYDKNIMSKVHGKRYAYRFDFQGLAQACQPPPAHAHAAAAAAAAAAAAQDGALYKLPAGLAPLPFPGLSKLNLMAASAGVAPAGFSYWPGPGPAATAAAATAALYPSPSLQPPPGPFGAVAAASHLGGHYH
Procedure, shortened: (§1)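 Pools of DNA-barcoded human transcription factors, expressed in yeast as GST fusions on glutathione beads and combined with a tag-only sample, were incubated with 200 nmole of a 16-mer random double-stranded DNA library. Incubation took 30 min at room temperature in Tris/NaCl/DTT/glycerol buffer and was followed by washing, 0.1% formaldehyde crosslinking, proximity ligation (BsaI/T4 ligase, 1 h, 37 °C), PCR amplification and sequencing on an Illumina NextSeq500. Binding signal is the ratio of a hexamer's read frequency for a factor to its frequency for the tag-only sample.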

[2] = molecular target: ETV5 (Homo sapiens, UniProt P41161 1-510); conditions: protein: recombinant; tags: N-terminal GST; dsDNA, one strand shown
Procedure, shortened: as §1

[3] = molecular target: HSF1 (Homo sapiens, UniProt Q00613 1-529); conditions: protein: recombinant; tags: N-terminal GST; chain copies: 3; dsDNA, one strand shown
Procedure, shortened: as §1

[4] = molecular target: T2, SPIC (Homo sapiens, UniProt Q8N5J4 1-248); conditions: protein: recombinant; tags: N-terminal GST; dsDNA, one strand shown
T2 sequence: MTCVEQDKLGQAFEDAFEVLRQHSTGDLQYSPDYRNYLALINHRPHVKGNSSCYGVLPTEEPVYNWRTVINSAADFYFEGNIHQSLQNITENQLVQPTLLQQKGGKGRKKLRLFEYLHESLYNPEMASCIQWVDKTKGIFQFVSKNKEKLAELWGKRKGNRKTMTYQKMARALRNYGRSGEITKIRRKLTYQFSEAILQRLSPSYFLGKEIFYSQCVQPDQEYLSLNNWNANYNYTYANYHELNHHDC
Procedure, shortened: as §1

[5] = molecular target: ELF4 (Homo sapiens, UniProt Q99607 1-663); conditions: protein: recombinant; tags: N-terminal GST; dsDNA, one strand shown
Procedure, shortened: as §1

[6] = molecular target: T3, ELK4 (Homo sapiens, UniProt P28324-2 1-405); conditions: protein: recombinant; tags: N-terminal GST; dsDNA, one strand shown
T3 sequence: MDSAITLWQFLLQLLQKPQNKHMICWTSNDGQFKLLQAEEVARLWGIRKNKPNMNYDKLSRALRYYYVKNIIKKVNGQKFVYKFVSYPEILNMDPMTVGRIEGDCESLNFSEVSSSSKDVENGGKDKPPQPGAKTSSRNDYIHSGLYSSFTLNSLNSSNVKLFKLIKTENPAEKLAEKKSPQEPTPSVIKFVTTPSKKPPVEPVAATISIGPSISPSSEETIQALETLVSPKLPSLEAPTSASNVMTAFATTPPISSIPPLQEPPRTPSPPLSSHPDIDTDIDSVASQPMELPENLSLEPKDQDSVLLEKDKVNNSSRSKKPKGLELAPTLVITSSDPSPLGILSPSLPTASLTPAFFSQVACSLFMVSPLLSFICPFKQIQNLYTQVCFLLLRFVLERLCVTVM
Procedure, shortened: as §1

[7] = molecular target: T4, ETV2 (Homo sapiens, UniProt O00321 1-342); conditions: protein: recombinant; tags: N-terminal GST; dsDNA, one strand shown
T4 sequence: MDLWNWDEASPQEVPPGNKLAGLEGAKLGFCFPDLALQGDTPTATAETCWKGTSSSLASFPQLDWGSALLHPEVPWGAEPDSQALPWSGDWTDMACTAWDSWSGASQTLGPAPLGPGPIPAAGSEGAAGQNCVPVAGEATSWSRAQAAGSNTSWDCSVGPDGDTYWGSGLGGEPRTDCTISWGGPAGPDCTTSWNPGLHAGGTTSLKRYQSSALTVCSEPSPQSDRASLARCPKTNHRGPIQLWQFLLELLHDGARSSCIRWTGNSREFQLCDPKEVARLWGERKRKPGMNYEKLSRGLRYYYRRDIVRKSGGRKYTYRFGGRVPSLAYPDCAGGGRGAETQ
Procedure, shortened: as §1

[8] = molecular target: T5, ELF3 (Homo sapiens, UniProt P78545 1-371); conditions: protein: recombinant; tags: N-terminal GST; dsDNA, one strand shown
T5 sequence: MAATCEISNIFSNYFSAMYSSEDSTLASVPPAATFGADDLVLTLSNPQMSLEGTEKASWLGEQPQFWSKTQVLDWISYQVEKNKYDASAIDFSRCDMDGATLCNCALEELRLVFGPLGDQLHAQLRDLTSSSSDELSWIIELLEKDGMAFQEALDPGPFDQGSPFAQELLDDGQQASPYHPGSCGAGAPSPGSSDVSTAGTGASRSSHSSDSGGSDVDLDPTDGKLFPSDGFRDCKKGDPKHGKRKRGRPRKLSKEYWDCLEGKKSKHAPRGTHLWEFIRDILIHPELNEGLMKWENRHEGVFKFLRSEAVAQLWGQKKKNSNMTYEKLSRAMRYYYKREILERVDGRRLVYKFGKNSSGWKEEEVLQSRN
Procedure, shortened: as §1

[9] = molecular target: CRX (Homo sapiens, UniProt O43186 1-299); conditions: protein: recombinant; tags: N-terminal GST; dsDNA, one strand shown
Procedure, shortened: as §1

[10] = molecular target: ETV1 (Homo sapiens, UniProt P50549 1-477); conditions: protein: recombinant; tags: N-terminal GST; dsDNA, one strand shown
Procedure, shortened: as §1

[11] = molecular target: T6, ERF (Homo sapiens, UniProt P50548 1-548); conditions: protein: recombinant; tags: N-terminal GST; dsDNA, one strand shown
T6 sequence: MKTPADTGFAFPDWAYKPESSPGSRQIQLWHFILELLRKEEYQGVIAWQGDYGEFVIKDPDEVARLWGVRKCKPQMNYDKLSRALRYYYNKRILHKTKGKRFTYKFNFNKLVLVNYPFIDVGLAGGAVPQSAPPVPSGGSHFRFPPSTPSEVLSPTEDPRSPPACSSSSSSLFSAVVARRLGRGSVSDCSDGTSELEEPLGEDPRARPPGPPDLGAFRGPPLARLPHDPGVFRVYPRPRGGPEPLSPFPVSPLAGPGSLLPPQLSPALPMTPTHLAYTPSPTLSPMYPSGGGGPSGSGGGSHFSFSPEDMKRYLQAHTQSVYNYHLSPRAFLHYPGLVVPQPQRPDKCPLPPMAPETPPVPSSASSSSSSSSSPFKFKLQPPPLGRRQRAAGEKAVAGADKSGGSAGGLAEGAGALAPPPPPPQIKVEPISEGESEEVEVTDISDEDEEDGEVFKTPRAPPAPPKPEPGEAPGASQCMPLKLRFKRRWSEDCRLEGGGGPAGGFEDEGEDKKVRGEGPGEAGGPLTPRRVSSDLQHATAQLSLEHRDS
Procedure, shortened: as §1

[12] = molecular target: T7, ETV3L (Homo sapiens, UniProt Q6ZN32 1-361); conditions: protein: recombinant; tags: N-terminal GST; dsDNA, one strand shown
T7 sequence: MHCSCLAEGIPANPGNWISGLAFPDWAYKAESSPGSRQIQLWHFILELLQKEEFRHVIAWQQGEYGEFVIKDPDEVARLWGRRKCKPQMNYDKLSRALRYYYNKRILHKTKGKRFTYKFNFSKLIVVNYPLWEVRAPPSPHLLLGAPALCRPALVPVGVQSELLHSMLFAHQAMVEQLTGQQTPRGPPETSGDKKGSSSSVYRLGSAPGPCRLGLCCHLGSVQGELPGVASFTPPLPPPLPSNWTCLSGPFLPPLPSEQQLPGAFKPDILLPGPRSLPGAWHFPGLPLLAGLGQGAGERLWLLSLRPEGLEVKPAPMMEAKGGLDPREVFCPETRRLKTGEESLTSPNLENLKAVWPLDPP
Procedure, shortened: as §1

[13] = molecular target: T8, ETS2 (Homo sapiens, UniProt P15036 1-469); conditions: protein: recombinant; tags: N-terminal GST; dsDNA, one strand shown
T8 sequence: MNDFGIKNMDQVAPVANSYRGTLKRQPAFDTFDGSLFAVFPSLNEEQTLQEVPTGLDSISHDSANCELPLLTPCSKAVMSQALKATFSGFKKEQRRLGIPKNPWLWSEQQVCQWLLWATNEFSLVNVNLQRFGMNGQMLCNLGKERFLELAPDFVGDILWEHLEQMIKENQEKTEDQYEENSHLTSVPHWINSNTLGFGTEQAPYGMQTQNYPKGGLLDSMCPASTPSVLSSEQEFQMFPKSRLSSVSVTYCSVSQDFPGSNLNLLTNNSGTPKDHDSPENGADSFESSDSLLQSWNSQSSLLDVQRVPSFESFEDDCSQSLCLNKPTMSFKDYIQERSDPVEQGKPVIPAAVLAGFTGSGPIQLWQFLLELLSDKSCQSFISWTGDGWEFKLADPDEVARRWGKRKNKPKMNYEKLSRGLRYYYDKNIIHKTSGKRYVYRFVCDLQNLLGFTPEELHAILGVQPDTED
Procedure, shortened: as §1

[14] = molecular target: T9, SPDEF (Homo sapiens, UniProt O95238 1-335); conditions: protein: recombinant; tags: N-terminal GST; dsDNA, one strand shown
T9 sequence: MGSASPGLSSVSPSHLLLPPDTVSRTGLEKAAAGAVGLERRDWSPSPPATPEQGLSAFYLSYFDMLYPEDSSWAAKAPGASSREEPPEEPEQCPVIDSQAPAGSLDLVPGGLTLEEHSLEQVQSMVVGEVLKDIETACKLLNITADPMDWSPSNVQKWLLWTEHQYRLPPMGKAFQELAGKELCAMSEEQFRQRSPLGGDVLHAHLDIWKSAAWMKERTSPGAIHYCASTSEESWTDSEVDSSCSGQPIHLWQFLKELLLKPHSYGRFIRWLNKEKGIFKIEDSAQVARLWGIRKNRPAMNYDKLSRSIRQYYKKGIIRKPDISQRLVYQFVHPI
Procedure, shortened: as §1

[15] = molecular target: T10, ETV7 (Homo sapiens, UniProt Q9Y603 1-341); conditions: protein: recombinant; tags: N-terminal GST; dsDNA, one strand shown
T10 sequence: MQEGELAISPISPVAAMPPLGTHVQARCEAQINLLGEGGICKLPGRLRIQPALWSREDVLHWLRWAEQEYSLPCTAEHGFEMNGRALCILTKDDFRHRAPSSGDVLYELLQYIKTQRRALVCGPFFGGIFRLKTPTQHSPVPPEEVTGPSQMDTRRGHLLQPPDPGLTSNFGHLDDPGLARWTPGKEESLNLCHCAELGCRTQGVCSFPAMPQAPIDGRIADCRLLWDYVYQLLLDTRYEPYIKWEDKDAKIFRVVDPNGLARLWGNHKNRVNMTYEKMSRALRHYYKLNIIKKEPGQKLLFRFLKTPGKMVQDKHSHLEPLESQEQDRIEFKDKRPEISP
Procedure, shortened: as §1

[16] = molecular target: T11, ELF5 (Homo sapiens, UniProt Q9UKW6-2 1-255); conditions: protein: recombinant; tags: N-terminal GST; dsDNA, one strand shown
T11 sequence: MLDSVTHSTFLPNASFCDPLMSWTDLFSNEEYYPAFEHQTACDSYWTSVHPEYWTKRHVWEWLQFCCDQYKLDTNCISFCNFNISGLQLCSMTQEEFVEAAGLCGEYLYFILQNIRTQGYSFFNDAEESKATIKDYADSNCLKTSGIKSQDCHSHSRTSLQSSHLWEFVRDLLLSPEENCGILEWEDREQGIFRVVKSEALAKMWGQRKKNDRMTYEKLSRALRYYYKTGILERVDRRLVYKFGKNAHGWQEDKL
Procedure, shortened: as §1

[17] = molecular target: T12, ETV3 (Homo sapiens, UniProt P41162-2 1-143); conditions: protein: recombinant; tags: N-terminal GST; dsDNA, one strand shown
T12 sequence: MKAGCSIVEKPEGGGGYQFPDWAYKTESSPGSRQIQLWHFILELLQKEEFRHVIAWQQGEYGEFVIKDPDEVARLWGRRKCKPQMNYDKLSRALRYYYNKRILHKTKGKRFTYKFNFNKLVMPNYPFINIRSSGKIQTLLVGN
Procedure, shortened: as §1

[18] = molecular target: ETV6 (Homo sapiens, UniProt P41212 1-452); conditions: protein: recombinant; tags: N-terminal GST; dsDNA, one strand shown
Procedure, shortened: as §1

Chain of HSF1 (Q00613 whole entry): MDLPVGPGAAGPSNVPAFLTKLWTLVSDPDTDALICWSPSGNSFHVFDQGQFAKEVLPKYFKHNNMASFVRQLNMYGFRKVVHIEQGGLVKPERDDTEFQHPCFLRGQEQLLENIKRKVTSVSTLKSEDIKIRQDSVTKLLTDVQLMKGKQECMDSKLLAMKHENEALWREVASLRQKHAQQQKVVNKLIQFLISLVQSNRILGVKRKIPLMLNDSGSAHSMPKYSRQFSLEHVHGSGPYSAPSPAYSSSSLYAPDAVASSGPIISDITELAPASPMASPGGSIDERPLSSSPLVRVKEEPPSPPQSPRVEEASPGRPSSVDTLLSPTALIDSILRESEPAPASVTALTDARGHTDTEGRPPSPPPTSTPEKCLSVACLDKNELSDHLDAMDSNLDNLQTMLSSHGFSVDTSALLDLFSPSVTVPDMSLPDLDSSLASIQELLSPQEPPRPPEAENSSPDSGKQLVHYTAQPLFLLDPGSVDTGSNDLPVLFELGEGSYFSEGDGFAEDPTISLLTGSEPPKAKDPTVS
Chain of ETV5 (P41161 whole entry): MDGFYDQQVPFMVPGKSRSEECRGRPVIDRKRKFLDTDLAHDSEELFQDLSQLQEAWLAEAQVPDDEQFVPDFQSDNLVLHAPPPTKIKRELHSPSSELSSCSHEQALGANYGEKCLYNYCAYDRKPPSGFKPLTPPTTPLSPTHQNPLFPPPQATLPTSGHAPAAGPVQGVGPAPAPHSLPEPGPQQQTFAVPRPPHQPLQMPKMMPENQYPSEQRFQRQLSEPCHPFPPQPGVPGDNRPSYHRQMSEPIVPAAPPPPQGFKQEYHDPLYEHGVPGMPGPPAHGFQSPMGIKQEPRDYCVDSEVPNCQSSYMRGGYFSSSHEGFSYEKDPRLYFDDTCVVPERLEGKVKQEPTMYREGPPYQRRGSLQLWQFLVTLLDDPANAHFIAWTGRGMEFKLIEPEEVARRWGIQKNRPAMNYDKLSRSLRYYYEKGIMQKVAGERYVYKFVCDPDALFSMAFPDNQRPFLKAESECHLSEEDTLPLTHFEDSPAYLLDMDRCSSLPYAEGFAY
Chain of ETV6 (P41212 whole entry): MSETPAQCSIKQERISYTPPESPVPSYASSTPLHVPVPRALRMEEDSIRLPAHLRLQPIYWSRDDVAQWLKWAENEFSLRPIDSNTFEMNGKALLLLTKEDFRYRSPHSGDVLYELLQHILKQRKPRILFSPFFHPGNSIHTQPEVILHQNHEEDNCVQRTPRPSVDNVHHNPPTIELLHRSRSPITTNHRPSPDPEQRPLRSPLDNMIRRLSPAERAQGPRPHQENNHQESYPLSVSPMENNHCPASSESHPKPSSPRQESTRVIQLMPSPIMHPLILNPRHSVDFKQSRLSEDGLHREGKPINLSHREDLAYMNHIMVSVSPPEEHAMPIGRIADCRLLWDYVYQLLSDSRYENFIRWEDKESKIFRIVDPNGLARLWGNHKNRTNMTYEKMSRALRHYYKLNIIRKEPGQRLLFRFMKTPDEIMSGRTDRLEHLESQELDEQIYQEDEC
Chain of CRX (O43186 whole entry): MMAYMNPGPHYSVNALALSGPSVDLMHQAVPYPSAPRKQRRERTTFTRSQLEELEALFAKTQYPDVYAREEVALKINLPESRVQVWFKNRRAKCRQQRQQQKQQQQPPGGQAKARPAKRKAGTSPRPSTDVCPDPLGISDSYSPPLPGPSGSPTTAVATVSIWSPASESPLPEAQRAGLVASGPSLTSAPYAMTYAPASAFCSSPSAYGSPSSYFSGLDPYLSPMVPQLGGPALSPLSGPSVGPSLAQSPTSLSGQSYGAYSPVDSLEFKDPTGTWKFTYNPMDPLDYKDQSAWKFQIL
Chain of ELF4 (Q99607 whole entry): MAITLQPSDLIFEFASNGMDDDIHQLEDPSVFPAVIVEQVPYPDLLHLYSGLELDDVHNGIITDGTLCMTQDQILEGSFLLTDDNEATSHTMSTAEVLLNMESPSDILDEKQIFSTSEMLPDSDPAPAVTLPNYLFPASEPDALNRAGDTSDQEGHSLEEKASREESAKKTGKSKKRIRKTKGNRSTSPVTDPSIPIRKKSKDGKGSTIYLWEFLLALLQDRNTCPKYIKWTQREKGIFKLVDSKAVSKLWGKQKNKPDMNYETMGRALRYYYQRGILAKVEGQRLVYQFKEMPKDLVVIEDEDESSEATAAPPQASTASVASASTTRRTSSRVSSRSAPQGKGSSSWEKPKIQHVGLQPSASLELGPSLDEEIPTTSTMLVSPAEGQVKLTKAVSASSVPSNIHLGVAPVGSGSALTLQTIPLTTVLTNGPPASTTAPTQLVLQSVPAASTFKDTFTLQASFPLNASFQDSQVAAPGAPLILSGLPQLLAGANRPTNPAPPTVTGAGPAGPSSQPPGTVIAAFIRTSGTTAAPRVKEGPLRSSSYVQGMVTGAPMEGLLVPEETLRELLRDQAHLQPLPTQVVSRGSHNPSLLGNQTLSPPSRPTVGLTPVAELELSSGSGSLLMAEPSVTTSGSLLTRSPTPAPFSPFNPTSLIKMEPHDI
Chain of ETV1 (P50549 whole entry): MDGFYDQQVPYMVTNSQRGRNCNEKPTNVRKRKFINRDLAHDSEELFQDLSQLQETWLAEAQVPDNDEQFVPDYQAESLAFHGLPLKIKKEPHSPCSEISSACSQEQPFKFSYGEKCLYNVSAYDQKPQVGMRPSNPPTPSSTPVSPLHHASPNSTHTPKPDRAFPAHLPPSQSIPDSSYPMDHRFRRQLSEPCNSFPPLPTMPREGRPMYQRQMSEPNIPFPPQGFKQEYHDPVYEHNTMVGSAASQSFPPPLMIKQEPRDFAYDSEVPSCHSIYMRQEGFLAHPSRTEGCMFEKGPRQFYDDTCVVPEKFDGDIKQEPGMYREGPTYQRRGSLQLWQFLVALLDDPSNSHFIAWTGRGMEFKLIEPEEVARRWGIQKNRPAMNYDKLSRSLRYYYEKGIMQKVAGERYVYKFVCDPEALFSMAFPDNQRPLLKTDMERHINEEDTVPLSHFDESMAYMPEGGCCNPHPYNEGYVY

With CGTCTT the binding signal [1] was 1.33 fold enrichment (6-mer frequency, TF over GST control), the binding signal [2] was 1.37 fold enrichment (6-mer frequency, TF over GST control) and the binding signal [3] was 1.31 fold enrichment (6-mer frequency, TF over GST control). The binding signal [4] was 1.38 fold enrichment (6-mer frequency, TF over GST control), the binding signal [5] was 1.38 fold enrichment (6-mer frequency, TF over GST control) and the binding signal [6] was 1.21 fold enrichment (6-mer frequency, TF over GST control). The binding signal [7] was 1.29 fold enrichment (6-mer frequency, TF over GST control), the binding signal [8] was 1.56 fold enrichment (6-mer frequency, TF over GST control) and the binding signal [9] was 1.5 fold enrichment (6-mer frequency, TF over GST control). For the same sequence, the binding signal [10] was 1.48 fold enrichment (6-mer frequency, TF over GST control), the binding signal [11] was 1.24 fold enrichment (6-mer frequency, TF over GST control) and the binding signal [12] was 1.4 fold enrichment (6-mer frequency, TF over GST control). The binding signal [13] was 1.4 fold enrichment (6-mer frequency, TF over GST control), the binding signal [14] was 1.48 fold enrichment (6-mer frequency, TF over GST control) and the binding signal [15] was 1.41 fold enrichment (6-mer frequency, TF over GST control). For the same sequence, the binding signal [16] was 1.5 fold enrichment (6-mer frequency, TF over GST control), the binding signal [17] was 1.44 fold enrichment (6-mer frequency, TF over GST control) and the binding signal [18] was 1.5 fold enrichment (6-mer frequency, TF over GST control).
